GALK inh: inhibitors of human galactokinase (GALK); Potency, µM (series often up to 57.5 µM), inactives show at the top dose activity, negative = inhibition, hits mostly inhibitors; recombinant GALK, Kinase-Glo ATP luminescence, 1 h; 44,000 tested, under 10 active;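 further: plate controls were full GALK reaction for no effect and reaction lacking GALK for full effect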
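Human GALK (5 nM) was incubated with 35 uM ATP and 100 uM galactose in 20 mM HEPES pH 8.0 with MgCl2, NaCl, DTT and BSA for 1 h at room temperature. Remaining ATP was measured by Kinase-Glo Plus luminescence.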
HTT-AS act: activators of huntingtin-antisense promoter activity. AID 1508624. Potency, µM (top dose mostly 57.5 µM), without a hit: at the highest dose activity change, positive = activation, actives largely listed as activators. 48,000 compounds, 0.24% hits. HEK293 HTT-AS promoter firefly luciferase reporter, 24 h; response scale: percent change from vehicle, -100% = no light; further: potency means the concentration at half of the fitted maximal effect; nearly all actives have a fitted effect of over 55% in size
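Quantitative HTS used concentration series of up to 57.5 uM final on HEK293 luciferase reporter cells, 24 h at 37 degrees C. Readout was Dual-Glo firefly luminescence.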
GPR32 ag: activates human resolvin D1 receptor GPR32; O75388; CHO-K1 GPR32 beta-arrestin PathHunter luminescence, 90 min; zero percent set by DMSO-only wells; activation, % at 76.9 µM; 48,000 compounds, 2.5% hits; AID 1346428;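 active means activation of at least 60% and not above a set upper limit, about 1 call in 100 departs from these limits; inconclusive means activation of 40% to 60%, or above that upper limit; inactive means activation under 40%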; further: 0% is about no effect
Target sequence (O75388 whole entry, looked up): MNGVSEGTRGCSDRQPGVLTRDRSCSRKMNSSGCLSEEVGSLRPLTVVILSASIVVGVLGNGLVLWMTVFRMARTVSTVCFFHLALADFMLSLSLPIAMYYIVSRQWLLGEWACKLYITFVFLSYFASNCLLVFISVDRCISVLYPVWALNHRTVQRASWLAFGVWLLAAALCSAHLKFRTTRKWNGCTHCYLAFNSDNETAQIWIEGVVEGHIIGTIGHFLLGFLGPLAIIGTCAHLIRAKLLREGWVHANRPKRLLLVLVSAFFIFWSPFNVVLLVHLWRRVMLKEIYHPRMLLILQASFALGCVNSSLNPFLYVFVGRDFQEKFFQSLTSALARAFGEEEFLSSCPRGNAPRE
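Agonism was scored as beta-arrestin recruitment to ProLink-fused GPR32 in stably transfected CHO-K1 cells, giving a chemiluminescent beta-Gal signal; compounds were incubated 90 min at 37 °C.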
PTAP-TSG101 blk: inhibitors of HIV-1 PTAP binding to human TSG101, validation; 44,000 tested, under 10 active; AID 1347069; Fluorescence polarization, FITC-PTAP peptide/Tsg101, 20 min; Potency, µM (top dose mostly 115 µM), most hits filed as inhibitors; Q99816; further: potency means the concentration at half of the fitted maximal effect; 0% is about no effect
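The Tsg101 binding domain, at 10 uM final, is mixed with compound and a FITC peptide bearing the PTAP motif (50 nM final). After 20 min at r.t., polarization is measured; actives defined by CRC class, efficacy cut-off 60% inhibition.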
HTT prom inh: inhibits huntingtin promoter activity; HEK293 HTT promoter firefly luciferase reporter, 24 h; Potency, µM (series often up to 57.5 µM), for the others: top-dose activity change, negative = inhibition, usual class: inhibitors; 48,000 compounds, 0.93% hits; further: potency means the concentration at half of the fitted maximal effect; nearly all actives have a fitted effect of over 50% in size
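HEK293 luciferase promoter-reporter cells (2,500/well) plated 24 h, then compounds added at up to 57.5 uM final for 24 h at 37 °C. Firefly luminescence by Dual-Glo, normalized to vehicle (0%) and zero RLU (-100%).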
B2AR arrestin ag: beta-arrestin recruitment by human beta2-adrenergic receptor ligands; P07550; HTLA Tango cells, beta-arrestin recruitment, luciferase luminescence, 18 h; Potency, µM (titrated, usually from 46.1 µM), actives largely listed as activators; 44,000 tested, under 10 active;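 further: potency means the concentration at half of the fitted maximal effect; 0% = DMSO and full agonism = EC100 isoproterenol or metaproterenol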
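Tango cells expressing recombinant beta2-AR and beta-arrestin were treated with compounds (up to 46 microM titration) in DMEM with 1% FBS for 18 hr at 37 degrees C. Beta-arrestin recruitment drove tTA-dependent luciferase, read by luminescence; curves were fitted and classed.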
An asterisk follows results filed as active; i = inactive; u = inconclusive; x = not tested or not shown; [ ] = dose if it differs, or a comment. Hits are enriched below; roughly 3.6% of the tested compounds scored in any of these assays. Unless noted, the call rests on the fitted dose curve; in most records, active means well fitted curve in the direction sought with a large enough effect; inconclusive means small, poorly fitted or top-dose-only effect, or another doubt; inactive means no such curve, though single readings can be large; an effect the other way counts as inactive or inconclusive.

SMILES | GALK inh | HTT-AS act | GPR32 ag | PTAP-TSG101 blk | HTT prom inh | B2AR arrestin ag
CCCCC(=O)Oc1ccc2oc(-c3ccc(OC)cc3)cc(=O)c2c1 | 3% | 2µM* | -6 | i | 89% | i
Cc1ccc(C(=O)Nc2ccc(Br)cc2)cc1S(=O)(=O)N1CCOCC1 | 0% | -22% | u | i | 20µM* | i
COc1ccc(-c2n[nH]c3c2C(c2ccc(Cl)cc2Cl)NC3=O)cc1 (stereo not given) | -2% | -41% | 87* | i | u | i
C[C@H](NC(=O)[C@@H](O)c1cc(F)cc(F)c1)C(=O)N[C@@H]1C(=O)N(C)c2ccccc2-c2ccccc21 | x | -6% | x | x | -3% | x
CCc1ccccc1NC(=O)Nc1nnc(N2CCCC2)s1 | -12% | 9% | -1 | i | -13% | i
Cc1ccc(S(=O)(=O)N2CCCc3cc(NS(=O)(=O)c4ccc(F)c(C)c4)ccc32)cc1 | 3% | -45% | -11 | i | 25µM* | i
COc1ccccc1OC(C)C(=O)N1CCC(c2nc3ccccc3s2)CC1 (stereo not given) | 4% | -17% | 85* | i | u | i
CCOc1ccc(NS(=O)(=O)c2ccc(NC(=O)N3CCCC3)cc2)cc1 | 0% | -14% | 65* | i | -31% | i
Cc1cccc(NC(c2cccc(Cl)c2)c2ccc3cccnc3c2O)n1 (stereo not given) | 1% | -38% | -13 | i | 10µM* | i
Cc1oc(-c2ccc(C(=O)Nc3cccc(C(F)(F)F)c3)cc2)nc1CSc1ccccc1 | 1% | -89% | -16 | i | 1.8µM* | i
Cc1ccccc1C(=O)n1nc(-c2ccco2)nc1NCc1ccc(Cl)cc1 | 9% | u | 8 | i | 4% | i
CCOC(=O)[C@H](CCc1ccccc1)N[C@@H](C)C(=O)N1[C@@H](C(=O)O)C[C@H]2CCC[C@@H]21 | x | -18% | x | x | u | x
CC(=O)c1ccc(N2CCN(S(=O)(=O)c3ccc(-c4coc(C)n4)cc3)CC2)cc1 | -7% | -29% | 63* | i | u | i
Nc1nc(NCCNc2ncc(-n3ccnc3)c(-c3ccc(Cl)cc3Cl)n2)ccc1[N+](=O)[O-] | x | -29% | x | x | u | x
CCCn1ccc2c(OCC(=O)Nc3ccc(OC)c(OC)c3)cccc2c1=O | -2% | -41% | 86* | i | -16% | i
Cc1nc(Nc2ccc(Cl)cc2)cc(-c2ccccc2)n1 | 0% | u | 67* | i | 37% | i
CCc1ccc(NC(=O)CN(c2ccc(OC)cc2)S(=O)(=O)c2c(C)[nH]c(=O)[nH]c2=O)cc1 | 8% | 7%[11.5 µM] | -14 | i | 0%[11.5 µM] | i
CCc1ccccc1NC(=O)c1ccc2[nH]c(C)c(C)c2c1 | 5% | 8.9µM* | 7 | i | 54% | i
O=C(CCc1ccc(O)cc1)c1c(O)cc(O)cc1O[C@@H]1O[C@H](CO)[C@H](O)[C@H](O)[C@H]1O | x | -12% | x | x | -7% | x
CC(C)(C)c1ccc(/C=C/C(=O)Nc2ccc(S(N)(=O)=O)cc2)cc1 | -3% | -41% | 94* | i | u | i
COc1cc(C)ccc1OCCSc1nc2ccc(NC(=O)c3ccc(F)cc3)cc2s1 | 0% | -14% | -3 | i | -4% | i
CC1CCN(c2cc(N3CCN(C)CC3)ccc2NC(=O)c2cc(C#N)c[nH]2)CC1 | x | -3% | x | x | -7% | x
Cc1cccc(N2CCN(S(=O)(=O)c3ccc4c(c3)C(C(C)C)C(=O)N4)CC2)c1C (stereo not given) | -2% | -86% | u | i | 13µM* | i
COc1ccccc1CCNC(=O)C(=O)NCC(c1cccnc1)N1CCN(c2ccccc2)CC1 (stereo not given) | 1% | -44% | -13 | i | 13µM* | i
C=C1C(=O)O[C@H]2[C@@H]1CCC(C)=CCC[C@@]1(C)O[C@@H]21 | x | -61% | x | x | u | x
SMILES | GALK inh | HTT-AS act | GPR32 ag | PTAP-TSG101 blk | HTT prom inh | B2AR arrestin ag
CC(C)Oc1cc(Nc2nc(N[C@@H](C)c3ccc(F)cn3)ncc2Cl)[nH]n1 | x | -14% | x | x | u | x
Fc1ccc(-n2ncc3c(NC4CCCCCC4)ncnc32)cc1 | -1% | 34% | 80* | i | 14% | i
CC(C)(C)Cn1c(N)nc2ccc(-c3[nH]c(C(C)(C)C)nc3-c3ccc(F)cc3)nc21 | x | -31% | x | x | u | x
Cc1csc(-c2nnc(Nc3ccc(Oc4ncccc4-c4ccnc(N)n4)cc3)c3ccccc23)c1 | x | -27% | x | x | -27% | x
CN(C)C(=O)c1ccc(S(=O)(=O)c2ccc(NC(=O)[C@@](C)(O)C(F)(F)F)c(Cl)c2)cc1 | x | -51% | x | x | -29% | x
O=C(COc1cccc(Cl)c1)N1CCC(c2nc3ccccc3s2)CC1 | 0% | -15% | 72* | i | -27% | i
CC(=O)c1cccc(NS(=O)(=O)c2ccc3c(c2)NC(=O)CC(=O)N3)c1 | -3% | -6% | 0 | i | -13% | i
COc1nccc(-c2c(-c3ccc(F)cc3)ncn2C2CCNCC2)n1 | x | -18% | x | x | u | x
O=C(c1ccc(C=Cc2n[nH]c3ccccc23)cc1)N1CCNCC1 | x | 28% | x | x | 18% | x
CN(C)CCN1C(=O)c2cccc3cc(N)cc(c23)C1=O | x | -43% | x | x | u | x
CCCCC(=O)N(c1ccc2oc(C)c(C(C)=O)c2c1)S(=O)(=O)c1ccc(F)cc1C | 2% | -29% | -7 | i | -41% | i
CC(C)CCCC(C)NCCC(C)C (stereo not given) | x | -8% | -4 | x | -3% | x
Cc1cnc(-c2cc(N3CCN(C(=O)CCS(C)(=O)=O)CC3)ncc2Cl)c(C)c1 | x | -20% | x | x | -9% | x
CS(=O)(=O)c1ccc(-c2cn3ccccc3n2)cc1 | x | u | 9 | x | 7% | x
CCOc1ccc(OCC)c(NC(=O)C(NS(=O)(=O)c2ccc(Br)s2)c2ccccc2)c1 (stereo not given) | 1% | -26% | 85* | i | -7% | i
Nc1ccc(C(=O)OCC(O)CO)cc1 (stereo not given) | x | -3% | -3 | x | 1% | x
CCOc1ccccc1Nc1nc2ccccc2nc1NS(=O)(=O)c1ccc(Cl)cc1 | 0% | -26% | 67* | i | -11% | i
CCOC(=O)c1[nH]c(C)c(C(=O)NCc2cccc(OC)c2)c1C | 0% | -16% | 61* | i | -24% | i

Screening data as filed in PubChem.
